Consider 90 molecules from publication PMC4336329 (PLoS ONE, 2015).

Each structure is given as a SMILES string. Out of some 310,000 compounds screened, about 14,000 (4.5%) showed an effect of 50% or more. The effect is printed as a negative number. The full list was thinned out, with strong results kept by preference.
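Note: peak tail current of the secondary pulse compared with the same well before compound.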

In the test the target is human ether-à-go-go-related gene (hERG) potassium channel (human, UniProt Q12809). In words: primary screen, population patch clamp on CHO cells stably expressing hERG; higher = less effect of the substance.
Chain of human ether-à-go-go-related gene (hERG) potassium channel (Q12809 whole entry, looked up): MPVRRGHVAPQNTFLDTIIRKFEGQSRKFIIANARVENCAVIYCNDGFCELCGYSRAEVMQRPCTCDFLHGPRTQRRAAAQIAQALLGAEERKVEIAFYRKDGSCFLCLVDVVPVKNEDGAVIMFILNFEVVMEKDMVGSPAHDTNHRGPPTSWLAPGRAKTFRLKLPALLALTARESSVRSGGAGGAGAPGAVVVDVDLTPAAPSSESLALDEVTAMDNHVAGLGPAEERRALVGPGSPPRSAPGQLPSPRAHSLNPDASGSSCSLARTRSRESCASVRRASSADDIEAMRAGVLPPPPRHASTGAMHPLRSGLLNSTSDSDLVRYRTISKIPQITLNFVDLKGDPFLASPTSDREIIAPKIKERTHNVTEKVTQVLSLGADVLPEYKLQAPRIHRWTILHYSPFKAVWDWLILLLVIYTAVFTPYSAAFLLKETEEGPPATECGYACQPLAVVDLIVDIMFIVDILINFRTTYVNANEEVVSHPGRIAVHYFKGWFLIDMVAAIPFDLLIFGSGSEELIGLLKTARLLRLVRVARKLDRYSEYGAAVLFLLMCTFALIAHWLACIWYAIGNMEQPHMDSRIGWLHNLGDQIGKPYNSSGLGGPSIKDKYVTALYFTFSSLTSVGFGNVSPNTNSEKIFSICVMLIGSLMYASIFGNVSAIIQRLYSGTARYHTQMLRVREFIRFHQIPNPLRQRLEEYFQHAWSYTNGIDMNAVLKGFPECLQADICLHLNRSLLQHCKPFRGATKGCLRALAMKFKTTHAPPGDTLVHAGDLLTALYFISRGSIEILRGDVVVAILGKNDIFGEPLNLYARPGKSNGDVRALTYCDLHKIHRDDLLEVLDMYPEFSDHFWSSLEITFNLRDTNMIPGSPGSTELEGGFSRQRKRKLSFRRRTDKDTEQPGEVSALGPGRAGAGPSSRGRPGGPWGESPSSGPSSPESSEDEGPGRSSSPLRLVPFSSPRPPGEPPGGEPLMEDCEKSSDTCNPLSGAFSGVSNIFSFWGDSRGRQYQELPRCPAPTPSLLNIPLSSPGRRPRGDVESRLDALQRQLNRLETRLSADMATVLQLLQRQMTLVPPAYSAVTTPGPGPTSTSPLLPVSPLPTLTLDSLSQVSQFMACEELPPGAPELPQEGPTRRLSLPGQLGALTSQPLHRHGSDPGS
For `Cc1ccc(C(=O)N2CCN(c3ccc(NC(=S)NC(=O)Cc4ccccc4)cc3)CC2)cc1`, the “hERG current change (%, negative = inhibition) at 10uM” value is recorded as -17.1%. Consider `Cc1cccc(N2CCN(C(=O)CC(NC(=O)c3ccccc3)c3ccccc3)CC2C)c1` (stereo not drawn), for which the “hERG current change (%, negative = inhibition) at 10uM” value is listed as -47.1%. The figure for `COc1ccc(CCNC(=O)CCS(=O)(=O)c2ccc3c(c2)NC(=O)CO3)cc1OC` is 14.5%; for `COc1ccc(NC(=O)C2CCCN2S(=O)(=O)c2ccc3c(c2)CCC(=O)N3)cc1Cl` (stereo not drawn) it is -27.8%. The figure for `O=C(Cn1c(-c2cscn2)nc2ccccc21)Nc1ccc(Cl)cc1` is -7.59%; for `CCN1CCN(C/C(C)=C/c2ccccc2)CC1` it is 4.72%; for `CCC(C(=O)NC1CC1)n1nc(C)c2c(C)n(-c3ccc(C)cc3)nc2c1=O` (stereo not drawn) it is -62%. The figure for `COc1ccc(/C=C2\SC(=S)N(CCCC(=O)NC3CCCC3)C2=O)cc1OC` is -12.2%.

Turning to `COc1cc(CNC(C)(C)CO)cc(Br)c1OCc1ccccc1.Cl`, the “hERG current change (%, negative = inhibition) at 10uM” value is recorded as -17.2%. Under `CC(NC(=O)CSc1nc2ccc(N)cc2s1)c1ccccc1` (stereo not drawn) stands 32%. The figure for `CCOC(=O)C1(Cc2cccc(OC)c2)CCCN(C(=O)c2cc(C)oc2C)C1` (stereo not drawn) is -6.37%; for `CCN1CCN(C(=O)N2CCOCC2)CC1` it is 15.5%. With `O=c1cc(C(F)(F)F)nc(SCc2cccc3ccccc23)[nH]1`, the “hERG current change (%, negative = inhibition) at 10uM” value was 24%. The figure for `CN(c1ccc(C(=O)N2CCCCC2)cc1)S(=O)(=O)c1cccs1` is 8.46%; for `CCOC(=O)C1(Cc2ccccc2)CCN(Cc2cn[nH]c2-c2ccccc2)CC1` it is -28.8%.

`O=C(NCc1ccc(F)cc1)c1ccc(CS(=O)Cc2ccccc2Cl)o1` (stereo not drawn): the “hERG current change (%, negative = inhibition) at 10uM” value is on record as -37.3%. The figure for `O=C(c1ccccc1)C(Nc1ccccn1)c1ccccc1` (stereo not drawn) is 1.36%; for `COc1ccc([N+](=O)[O-])cc1NC1CCN(C(=O)c2cccs2)CC1` it is -85.7%.

Take `O=C(CN1CCN(Cc2ccccc2)CC1)Nc1ccc(-n2cnnn2)cc1`: the “hERG current change (%, negative = inhibition) at 10uM” value is on record as -48%. Under `COc1ccc(/C=N/NC(=O)c2cccnc2)cc1CN1CCN(c2ccc(F)cc2)CC1` stands -51%; under `Cc1nc(-c2ccc(S(=O)(=O)N3CCOCC3)cc2)cs1`, 12.8%; under `COc1ccc(OC)c(/C=C/C(=O)OCC(=O)NCc2cccs2)c1`, 17.8%. The figure for `COc1ccc(NC(=O)CCN2C(=O)c3ccncc3C2=O)cc1OC` is -7.46%. Regarding `COCCN(Cc1ccccc1)C(=S)Nc1ccc(Cl)cc1`, the “hERG current change (%, negative = inhibition) at 10uM” value was 11.1%. For the molecule `COCCNCCCCOc1ccccc1-c1ccccc1.O=C(O)C(=O)O`, the “hERG current change (%, negative = inhibition) at 10uM” value is recorded as -27.5%.

Turning to `Cc1c(C(=O)N2CCN(c3ccc([N+](=O)[O-])cc3)CC2)sc2ncn(CC(=O)N3CCOCC3)c(=O)c12`, the “hERG current change (%, negative = inhibition) at 10uM” value is -62.2%. Take `Cl.O=C(CN1CCCC(O)C1)N1c2ccccc2Sc2ccc(C(F)(F)F)cc21` (stereo not drawn): the “hERG current change (%, negative = inhibition) at 10uM” value was -7.16%.

Take `CCOc1ccccc1NC(=O)CCCCCN1C(=O)[C@@H]2Cc3ccccc3CN2C1=O`: the “hERG current change (%, negative = inhibition) at 10uM” value was -42.6%. Under `CC(C)N1CCc2c(sc(NC(=O)Cc3ccccc3)c2C(N)=O)C1.Cl` stands -11.5%; under `O=C1c2ccc(Oc3ccc([N+](=O)[O-])cc3)cc2C(=O)N1CCCO`, -60.8%. Under `O=C(CCc1nc(-c2ccccc2F)no1)NCCN1CCc2ccccc2C1` stands -50.4%; under `COc1ccc(CNC[C@@H](CCCCN(C)Cc2ccc(OC)cc2)N2C[C@H](c3ccccc3)N(CCc3ccc(Cl)c(Cl)c3)C(=O)C2=O)cc1`, -80.3%; under `CCn1nc(C)cc1C(=O)N1CCc2c([nH]c3ccccc23)C1c1cc(F)ccc1F` (stereo not drawn), -1.16%. The figure for `O=C1Nc2ccccc2S/C1=C/Nc1cccc(Cl)c1` is -3.01%; for `CSCC[C@H](NC(=O)c1cccs1)C(=O)N1CCC2(CC1)NCCc1[nH]cnc12` it is 10.2%.

As to `Cc1cc(C)cc(NC(=O)CSc2nnc(-c3ccccc3)n2N)c1`, the “hERG current change (%, negative = inhibition) at 10uM” value is given as 6.38%. The figure for `CCCCCCCCCCOC(=O)Cn1c(COc2cccc(OC)c2)[n+](C)c2ccccc21.[Cl-]` is -76.7%. The figure for `CCCCCCNS(=O)(=O)c1ccc(Cl)s1` is -12.9%; for `Clc1ccc(SCCOCCN2CCCCCC2)cc1.O=C(O)C(=O)O` it is -73.3%. Under `Cc1ccc(C(=O)N/C(=C\c2ccc(-c3ccc(Br)cc3)o2)C(=O)NCCCN(C)C)cc1` stands -80.3%; under `Cc1ccc(S(=O)(=O)N(C)C)cc1NC(=S)N(CCC#N)Cc1cccnc1`, -10.3%.

In the case of `COC(=O)c1ccc(-n2c(C)cc(C(=O)CSc3cccc[n+]3[O-])c2C)cc1`, the “hERG current change (%, negative = inhibition) at 10uM” value amounted to 21.2%. The figure for `Cc1ccc(/C(O)=C2/C(=O)C(=O)N(Cc3ccco3)C2c2cccs2)cc1` (stereo not drawn) is -8.53%; for `COc1ccc(CNC(=O)OCCN2CCN(S(=O)(=O)c3ccc(C)cc3)CCC2=O)cc1` it is -35.9%; for `C1=CCC(CN2CCNCC2)CC1.O=C(O)C(F)(F)F` (stereo not drawn) it is 9.96%. Regarding `Cl.O=c1c(-c2ccccc2)coc2c(CN3CCCCC3)c(O)ccc12`, the “hERG current change (%, negative = inhibition) at 10uM” value was determined as 14.6%. Under `NC(=O)CSc1nc2cc([N+](=O)[O-])ccc2n1-c1cccc(C(F)(F)F)c1` stands -69.9%; under `O=C(Nc1ccc(NC(=O)C2CC2)nc1)c1cccs1`, 14%; under `COc1ccc(S(=O)(=O)c2cnc3ccc(OC)cc3c2N2CCC3(CC2)OCCO3)cc1`, -28.5%.

Consider `CC1=C(C(=O)Nc2ccccc2)C(c2ccco2)C(C#N)=C(SCC(=O)Nc2cccc(C)c2C)N1` (stereo not drawn), for which the “hERG current change (%, negative = inhibition) at 10uM” value was 17.9%.

Take `COc1ccc(CN2CCCN(C)CC2)c(OC)c1C`: the “hERG current change (%, negative = inhibition) at 10uM” value is listed as 11.1%. Under `CCCCNC(=O)c1ccc(CNS(=O)(=O)c2ccc(Br)cc2)cc1` stands 2%; under `CCN(C(=O)c1cc2c(=O)n3ccccc3nc2n1CCCOC)C1CCCCC1`, -2.32%. As to `CCN(C(=O)COC(=O)C1CCN(S(=O)(=O)c2ccc(C)c(C)c2)CC1)C1CCCCC1`, the “hERG current change (%, negative = inhibition) at 10uM” value is -10.4%. Under `CCOc1ccc(Nc2nc(N)c([N+](=O)[O-])c(N3CCN(CC)CC3)n2)cc1` stands -62.6%; under `COc1ccc(CN2C3CCCC2CC(NC(=O)Nc2cccc(C)c2)C3)cc1` (stereo not drawn), -75.3%. Take `O=C(Nc1cccc(S(=O)(=O)NC2=NCCC2)c1)c1ccc(=O)[nH]c1`: the “hERG current change (%, negative = inhibition) at 10uM” value is 10.7%.

Consider `CCn1ccnc1CN1CCC(n2nccc2NC(=O)CCc2ccccc2)CC1`, for which the “hERG current change (%, negative = inhibition) at 10uM” value is -3.91%.

For `COc1ccc2c(c1)[nH]c1c(Cl)ncnc12`, the “hERG current change (%, negative = inhibition) at 10uM” value is given as 3.14%.

Consider `COc1cccc(CN(CC(=O)NCc2ccc(F)cc2)C(=O)c2ccco2)c1`, for which the “hERG current change (%, negative = inhibition) at 10uM” value is listed as -39.2%. On to `CCn1c(SCC(=O)Nc2ccccc2OC)nc2ccccc2c1=O`, for which the “hERG current change (%, negative = inhibition) at 10uM” value was -11.9%.

For `COc1ccc(NC(=O)c2cccc(S(=O)(=O)N3CCCC3)c2)cc1OC`, the “hERG current change (%, negative = inhibition) at 10uM” value is given as -4.78%. The figure for `COc1ccc(OCc2nc(N)nc(Nc3ccccc3OC)n2)cc1` is 9.46%; for `COc1ccc(NC(=O)c2cc(S(=O)(=O)NCC3COc4ccccc4O3)ccc2F)cc1` (stereo not drawn) it is -19.1%; for `CCS(=O)(=O)NCc1nnc2n1-c1ccc(Cl)cc1C(c1ccccc1)=NC2` it is 12.6%. Under `O=C(NC1CCCC1)C(c1cccnc1)N(CCc1ccccc1)C(=O)c1ccco1` (stereo not drawn) stands -69%. Consider `CCN(CC)C(=O)CSc1nnc(SCc2ccc(Cl)cc2)s1`, for which the “hERG current change (%, negative = inhibition) at 10uM” value is reported as -3.44%. Under `Cn1ncc(Cl)c1C(=O)N1CCc2ccccc21` stands -13.9%. The figure for `CCOC(=O)C1(CC2CC2)CCN(Cc2cn[nH]c2-c2ccccc2)CC1` is -79.5%; for `COc1ccc(N2CCN(CC(=O)Nc3ccc(SC(F)F)cc3)CC2)cc1` it is -76.6%; for `FC(F)(F)c1nc(-c2ccncc2)ncc1-c1nnnn1-c1ccccc1` it is -0.18%. Under `CCn1c(SCC(=O)Nc2ccc(C(C)=O)cc2)nc2nc3c(cc2c1=O)COC(C)(C)C3` stands 13.8%. Take `COc1cc2c3c(c1OC)C1(C=CC(=O)C=C1)CC3N(C(=O)c1ccccc1)CC2` (stereo not drawn): the “hERG current change (%, negative = inhibition) at 10uM” value is -18.6%. Under `S=C(NCc1ccccc1)N1CCN(C(=S)NCc2ccccc2)CC1` stands 12.9%.

With `N#Cc1ccccc1NC(=O)COC(=O)CCc1ccccc1`, the “hERG current change (%, negative = inhibition) at 10uM” value was -14.9%. Under `C#CC[N+](C)(C)CC#Cc1ccccc1.[Br-]` stands 13.3%; under `CC1CCCC(C)N1CCNC(=O)CCc1nnc2n(Cc3ccccc3)c(=O)c3ccccc3n12` (stereo not drawn), -42.6%; under `CCOC(=O)C1(CC)CC(CSc2nc3ccccc3[nH]2)OC1=O.Cl` (stereo not drawn), -2.61%. The figure for `COc1cccc(NC(=O)CCCCCN2C(=O)[C@@H]3Cc4ccccc4CN3C2=O)c1` is -37.7%. With `Cc1cc(C(=O)Nc2ccc3[nH]ccc3c2)no1`, the “hERG current change (%, negative = inhibition) at 10uM” value is 6.46%.

In the case of `CN(C)S(=O)(=O)c1ccc(C(=O)Nc2nnc(-c3ccco3)o2)cc1`, the “hERG current change (%, negative = inhibition) at 10uM” value was 12.4%. As to `Cc1nn(Cc2ccccc2)c(=O)n1N(C)c1ncc(C(F)(F)F)cc1Cl`, the “hERG current change (%, negative = inhibition) at 10uM” value is -7.74%. Turning to `COc1ccc(N2CCN(CC(O)c3c[nH]c4ccc(OC)cc34)CC2C)cc1` (stereo not drawn), the “hERG current change (%, negative = inhibition) at 10uM” value is -68.1%. On to `CCS(=O)(=O)c1ccc(-c2cccc(NC(=O)COc3ccccc3)c2)nn1`, for which the “hERG current change (%, negative = inhibition) at 10uM” value is 6.57%.

Take `CCOc1ccc(S(=O)(=O)NCC(c2ccc3c(c2)OCO3)N2CCN(C)CC2)cc1` (stereo not drawn): the “hERG current change (%, negative = inhibition) at 10uM” value was -59.2%.

As for `COc1ccc(N2CCN(C(=O)CCc3nc(-c4ccc(C)cc4)no3)CC2)cc1`, the “hERG current change (%, negative = inhibition) at 10uM” value is on record as -14.1%. Take `Fc1ccc(COc2cccc3cccnc23)cc1`: the “hERG current change (%, negative = inhibition) at 10uM” value was -8.3%.

Consider `COc1cc(/C=C/C(=O)O)cc(S(=O)(=O)Nc2ccccc2Cl)c1OC`, for which the “hERG current change (%, negative = inhibition) at 10uM” value is recorded as 18.8%. The figure for `Cc1ccc(C(=O)N/C(=C\c2cccs2)C(=O)NCCc2ccccn2)cc1C` is -1.92%; for `Cc1ccc(C)c(OC2=NS(=O)(=O)c3ccccc32)c1` it is 23.2%.
